The supplement of paper PMC6411743
± gives the standard deviation of the averaged measurements. Targets with the largest changes are over-represented here; the source holds about 6,200 in all.

Compound: Nc1ncnc2c1ncn2[C@@H]1O[C@H](COP(=O)(O)OP(=O)(O)NP(=O)(O)O)[C@@H](O)[C@H]1O [adenylyl imidodiphosphate]
Assay: NP40-soluble protein abundance relative to vehicle (solubility fold change) (ratio); higher = more soluble protein in presence of AMP-PNP
In short: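 Crude Jurkat lysate, prepared by Dounce homogenisation, was exposed to eight concentrations from 0.1 to 10 mM for 10 min at room temperature and then 3 min at 37 °C. Solubilisation used 0.8% NP40 with benzonase for 60 min at 4 °C, followed by ultracentrifugation and TMT labelling of the supernatant for LC-MS/MS. After vsn normalisation of intensities, each value is the fold change against the detergent-processed vehicle within each replicate, across three independent experiments.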

Sequence of UniProt O15541 (O15541 whole entry): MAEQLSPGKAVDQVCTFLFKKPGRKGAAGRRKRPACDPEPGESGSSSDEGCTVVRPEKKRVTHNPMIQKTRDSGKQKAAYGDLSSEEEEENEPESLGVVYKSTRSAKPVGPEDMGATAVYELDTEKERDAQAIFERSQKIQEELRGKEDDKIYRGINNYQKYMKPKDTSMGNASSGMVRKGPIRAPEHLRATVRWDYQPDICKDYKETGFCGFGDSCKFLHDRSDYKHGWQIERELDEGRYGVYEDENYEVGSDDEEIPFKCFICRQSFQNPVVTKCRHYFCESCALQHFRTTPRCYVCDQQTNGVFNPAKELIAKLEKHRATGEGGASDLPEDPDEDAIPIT
Sequence of UniProt Q9H2H9 (Q9H2H9 whole entry, one chain of several): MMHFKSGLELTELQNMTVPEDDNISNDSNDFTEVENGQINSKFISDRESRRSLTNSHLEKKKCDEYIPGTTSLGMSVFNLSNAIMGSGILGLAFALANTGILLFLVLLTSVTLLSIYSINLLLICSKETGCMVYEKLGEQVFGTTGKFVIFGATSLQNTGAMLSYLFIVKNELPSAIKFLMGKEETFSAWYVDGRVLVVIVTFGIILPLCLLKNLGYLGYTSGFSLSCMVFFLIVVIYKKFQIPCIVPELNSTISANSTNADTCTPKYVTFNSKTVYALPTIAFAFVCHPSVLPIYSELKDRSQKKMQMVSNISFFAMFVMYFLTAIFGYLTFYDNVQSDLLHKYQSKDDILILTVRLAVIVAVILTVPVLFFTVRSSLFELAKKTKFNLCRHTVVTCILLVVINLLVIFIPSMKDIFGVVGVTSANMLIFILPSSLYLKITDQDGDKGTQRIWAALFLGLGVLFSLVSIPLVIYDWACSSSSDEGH
Sequence of UniProt Q9H6E5 (Q9H6E5 whole entry, one chain of several): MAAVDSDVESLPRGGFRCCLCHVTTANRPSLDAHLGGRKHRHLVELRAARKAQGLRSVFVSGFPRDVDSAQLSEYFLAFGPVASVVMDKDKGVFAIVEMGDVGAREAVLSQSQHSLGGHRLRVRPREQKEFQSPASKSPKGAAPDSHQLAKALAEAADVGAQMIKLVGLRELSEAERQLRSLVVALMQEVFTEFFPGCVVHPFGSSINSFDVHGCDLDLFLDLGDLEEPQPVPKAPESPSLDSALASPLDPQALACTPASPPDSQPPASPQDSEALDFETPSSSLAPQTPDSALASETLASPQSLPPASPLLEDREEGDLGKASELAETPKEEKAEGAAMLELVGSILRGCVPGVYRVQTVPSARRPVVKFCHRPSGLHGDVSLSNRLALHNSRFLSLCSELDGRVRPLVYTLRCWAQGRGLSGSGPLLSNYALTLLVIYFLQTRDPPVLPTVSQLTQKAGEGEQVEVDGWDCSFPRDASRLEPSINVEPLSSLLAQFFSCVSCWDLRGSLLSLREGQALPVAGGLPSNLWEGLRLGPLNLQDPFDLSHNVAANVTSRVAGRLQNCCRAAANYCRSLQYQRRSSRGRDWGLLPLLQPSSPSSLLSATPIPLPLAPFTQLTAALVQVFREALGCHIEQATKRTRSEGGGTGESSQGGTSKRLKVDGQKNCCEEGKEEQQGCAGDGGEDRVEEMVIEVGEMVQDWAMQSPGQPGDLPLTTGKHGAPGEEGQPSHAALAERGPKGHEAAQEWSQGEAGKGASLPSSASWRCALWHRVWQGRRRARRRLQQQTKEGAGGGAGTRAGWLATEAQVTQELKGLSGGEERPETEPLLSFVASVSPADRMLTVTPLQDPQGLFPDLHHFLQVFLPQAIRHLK
Sequence of UniProt O75113 (O75113 whole entry): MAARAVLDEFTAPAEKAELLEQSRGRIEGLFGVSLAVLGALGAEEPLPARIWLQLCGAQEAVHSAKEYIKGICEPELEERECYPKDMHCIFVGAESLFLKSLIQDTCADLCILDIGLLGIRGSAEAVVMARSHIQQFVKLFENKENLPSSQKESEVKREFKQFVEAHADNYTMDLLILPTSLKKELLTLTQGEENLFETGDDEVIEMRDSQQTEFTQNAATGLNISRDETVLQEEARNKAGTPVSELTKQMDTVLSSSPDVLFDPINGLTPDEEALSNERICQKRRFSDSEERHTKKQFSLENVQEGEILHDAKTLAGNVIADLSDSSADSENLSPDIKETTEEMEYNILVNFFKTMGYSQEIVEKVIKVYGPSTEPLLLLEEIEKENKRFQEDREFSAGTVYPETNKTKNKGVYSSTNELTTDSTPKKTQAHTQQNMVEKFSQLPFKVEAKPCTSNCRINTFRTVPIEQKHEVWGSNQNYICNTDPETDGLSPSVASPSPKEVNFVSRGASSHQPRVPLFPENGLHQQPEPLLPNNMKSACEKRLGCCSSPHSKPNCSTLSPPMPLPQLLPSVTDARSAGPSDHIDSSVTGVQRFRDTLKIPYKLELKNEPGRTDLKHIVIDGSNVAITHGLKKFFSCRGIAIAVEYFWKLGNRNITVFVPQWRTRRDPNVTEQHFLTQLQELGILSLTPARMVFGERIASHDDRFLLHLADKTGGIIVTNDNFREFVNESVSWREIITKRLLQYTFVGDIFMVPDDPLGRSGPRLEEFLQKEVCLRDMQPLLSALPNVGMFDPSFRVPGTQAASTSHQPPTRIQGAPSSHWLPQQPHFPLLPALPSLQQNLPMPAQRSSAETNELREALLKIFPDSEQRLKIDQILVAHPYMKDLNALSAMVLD
Sequence of UniProt Q96CD2 (Q96CD2 whole entry, one chain of several): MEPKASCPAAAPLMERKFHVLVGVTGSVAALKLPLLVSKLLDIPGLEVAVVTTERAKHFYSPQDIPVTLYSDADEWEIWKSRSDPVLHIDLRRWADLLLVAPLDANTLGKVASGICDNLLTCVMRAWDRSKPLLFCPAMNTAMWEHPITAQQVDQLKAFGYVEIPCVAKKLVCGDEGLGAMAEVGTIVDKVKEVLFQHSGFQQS
Sequence of UniProt Q96K37 (Q96K37 whole entry, one chain of several): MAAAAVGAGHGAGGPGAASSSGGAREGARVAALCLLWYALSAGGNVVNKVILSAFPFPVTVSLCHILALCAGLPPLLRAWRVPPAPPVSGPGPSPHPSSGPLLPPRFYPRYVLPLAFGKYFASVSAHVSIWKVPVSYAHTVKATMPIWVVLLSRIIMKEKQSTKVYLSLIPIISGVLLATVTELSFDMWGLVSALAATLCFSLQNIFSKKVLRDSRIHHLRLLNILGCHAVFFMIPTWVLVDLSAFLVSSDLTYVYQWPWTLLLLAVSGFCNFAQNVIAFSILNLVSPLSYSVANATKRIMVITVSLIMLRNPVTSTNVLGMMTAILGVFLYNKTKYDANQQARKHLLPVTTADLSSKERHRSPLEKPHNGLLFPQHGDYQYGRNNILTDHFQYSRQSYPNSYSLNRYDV
Sequence of UniProt P17480 (P17480 whole entry, one chain of several): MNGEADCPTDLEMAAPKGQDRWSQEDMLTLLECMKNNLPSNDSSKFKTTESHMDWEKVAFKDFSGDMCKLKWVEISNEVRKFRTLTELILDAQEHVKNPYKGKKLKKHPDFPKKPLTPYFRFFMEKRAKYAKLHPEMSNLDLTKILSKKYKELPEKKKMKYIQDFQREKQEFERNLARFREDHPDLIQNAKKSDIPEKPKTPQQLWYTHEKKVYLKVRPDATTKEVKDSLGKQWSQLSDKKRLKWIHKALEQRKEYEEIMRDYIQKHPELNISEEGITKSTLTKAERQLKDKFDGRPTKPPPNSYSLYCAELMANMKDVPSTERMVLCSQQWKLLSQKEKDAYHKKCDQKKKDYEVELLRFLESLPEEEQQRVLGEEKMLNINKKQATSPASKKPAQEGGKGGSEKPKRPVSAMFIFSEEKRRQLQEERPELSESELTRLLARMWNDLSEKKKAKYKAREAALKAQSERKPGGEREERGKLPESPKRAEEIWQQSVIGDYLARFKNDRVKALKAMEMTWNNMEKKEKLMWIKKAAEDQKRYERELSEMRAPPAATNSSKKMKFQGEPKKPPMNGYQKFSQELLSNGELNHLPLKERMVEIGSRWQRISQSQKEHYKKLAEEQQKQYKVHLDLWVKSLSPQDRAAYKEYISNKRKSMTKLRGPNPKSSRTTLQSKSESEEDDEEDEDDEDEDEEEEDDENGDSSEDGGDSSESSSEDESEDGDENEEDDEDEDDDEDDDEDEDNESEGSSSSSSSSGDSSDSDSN
Sequence of UniProt P61769 (P61769 whole entry, one chain of several): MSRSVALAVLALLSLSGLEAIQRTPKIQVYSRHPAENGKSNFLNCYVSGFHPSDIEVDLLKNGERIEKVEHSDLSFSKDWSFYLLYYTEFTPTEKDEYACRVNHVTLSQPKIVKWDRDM
Sequence of UniProt Q96K21 (Q96K21 whole entry, one chain of several): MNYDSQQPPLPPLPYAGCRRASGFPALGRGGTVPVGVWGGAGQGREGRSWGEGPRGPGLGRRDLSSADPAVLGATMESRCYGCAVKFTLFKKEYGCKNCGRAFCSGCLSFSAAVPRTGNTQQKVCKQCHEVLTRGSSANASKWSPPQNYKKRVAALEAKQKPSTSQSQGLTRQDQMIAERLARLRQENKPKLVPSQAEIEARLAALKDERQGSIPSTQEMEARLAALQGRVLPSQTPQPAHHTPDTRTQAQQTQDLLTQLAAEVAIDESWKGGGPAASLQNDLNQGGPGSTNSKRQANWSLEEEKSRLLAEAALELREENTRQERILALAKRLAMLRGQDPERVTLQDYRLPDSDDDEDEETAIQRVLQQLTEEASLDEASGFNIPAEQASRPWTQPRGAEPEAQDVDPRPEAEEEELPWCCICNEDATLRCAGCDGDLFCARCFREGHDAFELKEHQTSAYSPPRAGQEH
Sequence of UniProt P61020 (P61020 whole entry, one chain of several): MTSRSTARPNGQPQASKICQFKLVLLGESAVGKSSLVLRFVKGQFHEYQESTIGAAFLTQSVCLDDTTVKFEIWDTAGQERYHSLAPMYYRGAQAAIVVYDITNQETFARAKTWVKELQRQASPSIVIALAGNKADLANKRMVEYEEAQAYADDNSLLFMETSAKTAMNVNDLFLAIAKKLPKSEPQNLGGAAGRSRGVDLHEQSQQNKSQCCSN

Target	NP40-soluble protein abundance (concentration: 1mM)	NP40-soluble protein abundance (concentration: 2mM)	NP40-soluble protein abundance (concentration: 4mM)	NP40-soluble protein abundance (concentration: 6mM)	NP40-soluble protein abundance (concentration: 8mM)	NP40-soluble protein abundance (concentration: 10mM)
G3XAG1|Q96ME7|Q96ME7-3 (UniProt Q96ME7)	1.04 ± 0.064	1.03 ± 0.1	1.17 ± 0.086	1.39 ± 0.083	1.52 ± 0.039	1.64 ± 0.1
F8VQE1|Q9UHB6|Q9UHB6-2 (UniProt Q9UHB6)	1.17 ± 0.073	1.28 ± 0.2	1.33 ± 0.12	1.39 ± 0.18	1.37 ± 0.17	1.58 ± 0.21
L0R819 (UniProt Q9NWL6)	1.04 ± 0.017	1.03 ± 0.074	1.01 ± 0.026	0.996 ± 0.089	0.972 ± 0.055	1 ± 0.044
H3BRF9|Q96K21|Q96K21-3 (UniProt Q96K21)	0.998 ± 0.015	1.03 ± 0.05	1.02 ± 0.049	0.979 ± 0.02	0.959 ± 0.028	0.997 ± 0.044
H3BRQ0|Q96CD2 (UniProt Q96CD2)	0.997 ± 0.028	0.998 ± 0.014	0.9917 ± 0.0054	1.018 ± 0.008	1 ± 0.041	0.978 ± 0.011
F5H0R1|Q9H6E5 (UniProt Q9H6E5)	0.994 ± 0.023	1.01 ± 0.039	1.02 ± 0.016	0.973 ± 0.032	0.983 ± 0.024	0.978 ± 0.025
E9PLV1|Q9NQV6|Q9NQV6-1|Q9NQV6-2|Q9NQV6-4|Q9NQV6-5|Q9NQV6-6|Q9NQV6-7|E9PRS0 (UniProt Q9NQV6)	1 ± 0.012	0.963 ± 0.055	0.9952 ± 0.0059	0.989 ± 0.021	1 ± 0.034	0.98 ± 0.023
H7C1I0|Q96K37|Q96K37-2 (UniProt Q96K37)	1.02 ± 0.041	1.03 ± 0.017	1.02 ± 0.022	1.02 ± 0.039	1.05 ± 0.054	1.07 ± 0.056
RNF113A (UniProt O15541)	1.02 ± 0.038	1.04 ± 0.089	0.999 ± 0.029	0.979 ± 0.017	0.935 ± 0.012	0.973 ± 0.035
N4BP1 (UniProt O75113)	1.01 ± 0.014	1.02 ± 0.039	1.02 ± 0.032	0.979 ± 0.027	0.96 ± 0.012	0.954 ± 0.028
F8VXC8|Q8TAQ2|Q8TAQ2-2|Q8TAQ2-3 (UniProt Q8TAQ2)	1.03 ± 0.034	1.07 ± 0.04	1.04 ± 0.047	1.04 ± 0.1	1.04 ± 0.064	1.09 ± 0.1
H0YLF3|P61769 (UniProt P61769)	0.99 ± 0.055	0.977 ± 0.084	0.923 ± 0.1	0.879 ± 0.15	0.971 ± 0.035	0.917 ± 0.076
F8VVZ0|P61020 (UniProt P61020)	1.03 ± 0.028	0.993 ± 0.013	1.01 ± 0.024	1.07 ± 0.026	1.08 ± 0.064	1.05 ± 0.018
F8VX04|Q9H2H9 (UniProt Q9H2H9)	1.14 ± 0.1	1.36 ± 0.19	1.1 ± 0.051	1.06 ± 0.094	1.01 ± 0.087	1.13 ± 0.19
E9PLT2|P17480|P17480-2 (UniProt P17480)	1.08 ± 0.032	1.23 ± 0.06	1.32 ± 0.055	1.47 ± 0.026	1.56 ± 0.027	1.73 ± 0.044
H0YHA7|J3QQ67|Q07020|Q07020-2 (UniProt Q07020)	1.02 ± 0.038	0.9774 ± 0.0023	1.01 ± 0.086	0.9115 ± 0.0037	0.766 ± 0.042	1.04 ± 0.082
